Results taken from PubChem BioAssay AID624465 (National Center for Advancing Translational Sciences (NCATS), 2012).
Screen size: about 360,000 compounds; about 300 (0.083%) were called active. Rule as the data show it: active = activation above about 40%; inconclusive = between about 15% and that limit; inactive = weaker than that. The sample as a whole holds a higher share of actives than the screen did.

Biological target: D(2) dopamine receptor (Homo sapiens) (UniProt P14416)
Assay: Beta-Arrestin HTS for Positive Allosteric Modulators of the Human D2 Dopamine Receptor: Agonists
Conditions: DiscoveRx PathHunter D2 beta-arrestin, luminescence, 90 min; active compounds read high; 100% = 57 uM dopamine signal
Description: There is great interest in identifying small molecule ligands for G-protein coupled receptors (GPCRs) as nearly 50% of all FDA-approved drugs target these important receptor proteins. […] Amongst the dopamine receptors (DARs), the D2 is arguably one of the most validated drug targets in neurology and psychiatry. For instance, all receptor-based antiparkinsonian drugs primarily work via stimulating the D2 DAR, whereas all FDA-approved antipsychotic agents are antagonists of this receptor. The D2 DAR is also therapeutically targeted in other disorders such as restless legs syndrome, tardive dyskinesia, Tourette's syndrome, and hyperprolactinemia.
To this end, a miniaturized qHTS screen was developed to be screened against the Molecular Libraries Small Molecule Repository (MLSMR). This assay seeks to identify agonists against the D2 DAR.
NIH Molecular Libraries Probe Production Network [MLPCN]
NIH Chemical Genomics Center [NCGC]
PI Name: David Sibley, National Institutes of Neurological Disorders and Stroke
DiscoveRx D2 cells were thawed from frozen stock and seeded at 2,100 cells/ 3 uL/well media (DiscoveRx Plating Reagent 2) with MultiDrop Combi dispenser (Thermo Scientific, Logan, UT) onto white tissue culture treated 1536-well Aurora plates (Brooks Automation, Chelmsford, MA) and allowed to attach overnight at 37 deg C, 5% CO2. Next, 23 nL/well of compound solutions in DMSO were added with a pintool transfer (Kalypsis, San Diego, CA). As the positive control, 1 uL/well dopamine (EC100, 57 uM final concentration) diluted in buffer (HBSS + 10 mM HEPES + SMB + 0.1% Tween-20) was dispensed to 1 column of each plate. The rest of the plate was dispensed with buffer only, 1 uL/well as well. The cells were stimulated by compounds or dopamine control for 90 minutes at 37 deg C, 5% CO2, after which 1.5 ul/well of DiscoveRx detection reagent was added with BioRAPTR FRD dispenser. The detection reagent was prepared by mixing of Galacton Star Substrate, Emerald II solution and PathHunter buffer (supplied by the assay kit) together at 1:5:19 proportion accordingly just prior to dispensing. The plates were incubated at ambient temperature for 1 hour and then the luminescent signal was read on ViewLux plate reader (PerkinElmer, Waltham, MA).

Chain of D(2) dopamine receptor (Homo sapiens) (P14416 whole entry, looked up): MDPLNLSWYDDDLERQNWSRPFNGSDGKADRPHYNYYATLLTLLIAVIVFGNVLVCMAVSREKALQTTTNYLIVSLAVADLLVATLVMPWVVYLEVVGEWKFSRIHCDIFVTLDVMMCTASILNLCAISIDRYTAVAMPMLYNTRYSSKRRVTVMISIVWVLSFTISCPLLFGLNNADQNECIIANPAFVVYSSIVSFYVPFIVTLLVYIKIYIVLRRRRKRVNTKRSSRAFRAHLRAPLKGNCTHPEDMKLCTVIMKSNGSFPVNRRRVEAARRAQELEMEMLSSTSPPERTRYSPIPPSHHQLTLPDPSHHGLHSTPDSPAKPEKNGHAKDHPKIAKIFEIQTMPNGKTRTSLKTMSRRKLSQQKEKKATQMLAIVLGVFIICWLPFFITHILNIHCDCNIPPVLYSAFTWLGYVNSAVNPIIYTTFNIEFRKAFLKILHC

Row | SMILES | activation
1 | CCC(C(=O)NC1CCCCC1)N(C(=O)c1snc(C(N)=O)c1N)c1ccc(OC)cc1OC (stereo not drawn) | -1.51% (inactive)
2 | Cc1cccc(NC(=O)c2ccc(OCC(=O)NCc3ccccc3)cc2)c1C | -2.68% (inactive)
3 | NC(=O)C(Cc1ccccc1)NC(=O)C12CC3CC(CC(C3)C1)C2 (stereo not drawn) | -2.84% (inactive)
4 | CC1(C)C(=O)C2(CCCCC2)C(=O)OC1c1cccs1 (stereo not drawn) | -2.99% (inactive)
5 | Oc1ccc(CN2CCN(c3ncccn3)CC2)cc1 | 57.4% (active)
6 | O=C(NC1CC2CCCC(C1)N2C(=O)N1CCCCC1)C1CCCCC1 (stereo not drawn) | -2.68% (inactive)
7 | O=C(CSc1nnc2n1CCCN2)c1ccccc1 | 1.27% (inactive)
8 | Cc1ccc(CN2CCN(/N=C/c3cccnc3)CC2)c(C)c1 | -1.75% (inactive)
9 | O=c1ccc(-c2ccc(S(=O)(=O)Nc3ccccc3)o2)n[nH]1 | -1.56% (inactive)
10 | COc1ccc(CC(=O)NC(C)c2ccc(Cl)c(Cl)c2)cc1S(=O)(=O)N1CCOCC1 (stereo not drawn) | -3.32% (inactive)
11 | COc1ccc(C(=O)NNC(=O)c2cnccn2)cc1[N+](=O)[O-] | 4.81% (inactive)
12 | CCCc1cc(=O)[nH]c(SCC(=O)c2c(N)n(CC(C)C)c(=O)n(C)c2=O)n1 | -5.56% (inactive)
13 | O=c1onc(-c2c(F)cccc2F)n1-c1ccccc1Cl | 58.1% (active)
14 | CCc1ccc(OCC(=O)OC(C)C(=O)NC2CC2)cc1 (stereo not drawn) | -2.44% (inactive)
15 | Cc1nc(-c2ccc(F)cc2)c(CC(=O)N(C)CC(=O)Nc2c(C)cccc2C)s1 | 0.938% (inactive)
16 | CCS(=O)(=O)N1CCC(N2CCN(c3ccccc3)CC2)CC1 | 45.9% (active)
17 | O=C(O)CCCC(=O)Nc1ccc(Oc2cccc(C(F)(F)F)c2)nc1 | -2.77% (inactive)
18 | O=C(c1cccs1)N1CCN(Cc2ccc3c(c2)OCO3)CC1 | 46.9% (active)
19 | CCC1C(C#N)=C(SC)NC2=C1C(=O)CC(C)(C)C2 (stereo not drawn) | -0.142% (inactive)
20 | O=C(Nc1ccc(N2CCOCC2)nc1)c1c(F)cccc1F | -1.59% (inactive)
21 | Cc1nn(-c2ccccc2)c2c1c(C)c(CCC(=O)NCC1CCCO1)c(=O)n2C (stereo not drawn) | -0.567% (inactive)
22 | CN1OC[C@@H]2CN(C(=O)c3cccnc3)[C@H](c3ccc(N4CCCCC4)cc3)C[C@@H]21 | -5.55% (inactive)

Row | SMILES | activation
23 | CC1CCc2c(sc3c2C2=NS(=O)(=O)CCN2C=N3)C1 (stereo not drawn) | -1.75% (inactive)
24 | COCc1[nH][nH]c(=O)c1C=Nc1ccc(F)cc1F | -3.8% (inactive)
25 | O=C(Nc1ccccc1N1CCOCC1)c1ccc(OCc2cscn2)cc1 | 9.98% (inactive)
26 | CCOc1cc(CN2CCCC(CO)(Cc3ccc(F)cc3F)C2)ccc1OC (stereo not drawn) | -5.13% (inactive)
27 | CNC[C@@H]1Oc2c(NS(C)(=O)=O)cccc2C(=O)N([C@@H](C)CO)C[C@H]1C | -2.2% (inactive)
28 | CN(C)CCNC(=O)c1ccc(-c2cn3c(-c4ccc(Oc5ccccc5)cc4)cnc3cn2)cc1 | 3.24% (inactive)
29 | COc1ccc(-c2cc(C(=O)N3CCN(Cc4ccc5c(c4)OCO5)CC3)on2)cc1OC | -0.403% (inactive)
30 | CCCC(=O)N1c2ccc(-c3csc(N)n3)cc2CC1C (stereo not drawn) | 2.86% (inactive)
31 | O=C(CSc1ccccn1)Nc1nc2c(ccc3ccccc32)s1 | -0.569% (inactive)
32 | Cc1cc(C)n2nc(C(=O)N3CCN(Cc4ccc5c(c4)OCO5)CC3)nc2n1 | 10.2% (inactive)
33 | Cc1ccc(Sc2cc(N3CCOCC3)nc(-c3ccccc3)n2)cc1 | 2.6% (inactive)
34 | OCCN1CCN(c2ncnc3c2ncn3[C@H]2CN(Cc3ccco3)C[C@@H](CO)O2)CC1 | 2.19% (inactive)
35 | O=C1CCCN1C(=O)COc1ccc([N+](=O)[O-])cc1 | -5.83% (inactive)
36 | Nc1cc2c(cc1Br)-c1ccc(F)cc1C2=O | 0.435% (inactive)
37 | COc1ccc(C(=O)O/N=C(\N)c2ccccn2)cc1[N+](=O)[O-] | 42.1% (active)
38 | CCCCN(Cc1ccccc1)C(=O)C1CCN(Cc2sccc2C)CC1 | -2.44% (inactive)
39 | CCCCNC(=O)c1nc(C2CCN(S(=O)(=O)c3ccc(F)c(F)c3)CC2)oc1-c1cccc(C(F)(F)F)c1 | -1.93% (inactive)
40 | O=C(CSc1ccsc1[N+](=O)[O-])N1CCCCC1 | -4.54% (inactive)
41 | CC(=O)c1c(N2CCN(c3ccc(F)cc3)CC2)nc(=S)n(-c2ccccc2)c1C | -6.73% (inactive)
42 | COc1cccc(CNc2nc(NCc3cccs3)nc3ccsc23)c1 | -1.88% (inactive)
43 | O=C(Cn1nc([N+](=O)[O-])nc1Br)NC1CCCCC1 | 6.2% (inactive)
44 | CCCN(CCc1ccccc1)C1CCc2c(O)cccc2C1 (stereo not drawn) | 56.1% (active)

Row | SMILES | activation
45 | CCOc1ccc(NC(=O)CN(C)C(=O)c2c(C)noc2C)cc1OCC | -1.71% (inactive)
46 | COc1cccc(-c2cnc3c(NC(C)=O)cc(-c4cc(F)ccc4OC)cn23)c1 | 2.15% (inactive)
47 | Cc1cc(C)cc(N(CC(=O)N2CC=C(c3ccccc3)CC2)S(=O)(=O)c2c(C)noc2C)c1 | 0.128% (inactive)
48 | COc1cc(C(=S)N2CCOCC2)cc(OC)c1OC(=O)c1cc([N+](=O)[O-])c(C)c([N+](=O)[O-])c1 | 4.7% (inactive)
49 | CC(=O)NC(c1ccccc1)c1nc(-c2cccc(C(C)C)c2)cs1 (stereo not drawn) | 1.91% (inactive)
50 | N#CC1=C(N)N(c2ccc(F)cc2)C(=O)C1 | -1.46% (inactive)
51 | Cc1ccc(N=C2NC(=O)c3cccc([N+](=O)[O-])c32)cc1 | 1.24% (inactive)
52 | Cc1ccc(S(=O)(=O)N(CC(=O)Nc2cccc([N+](=O)[O-])c2)Cc2ccc(Cl)cc2)cc1 | -7.47% (inactive)
53 | CCC(C)NC(=O)Cn1nc(C(F)(F)F)c2c1CCC2 (stereo not drawn) | 1.68% (inactive)
54 | O=C(NNc1nc(N2CCCC2)nc(N2CCCC2)n1)c1ccccc1 | 1.25% (inactive)
55 | Cc1ccccc1-c1nc(CS(=O)(=O)CC(=O)N2CCc3ccccc3C2)c(C)o1 | -4.35% (inactive)
56 | Cc1noc(C)c1C(=O)NC(C)c1ccc2c(c1)OCO2 (stereo not drawn) | 2.73% (inactive)
57 | CCCCc1nccn1CCn1ccnc1CCCC | -1.34% (inactive)
58 | Cc1ccc(C(=O)O/N=C(\N)c2ccccn2)cc1Cl | 5.09% (inactive)
59 | CC(C)(O)C#Cc1ccc(CNC[C@H]2O[C@@H](n3cnc4c(=O)[nH]c(N)nc43)[C@H](O)[C@@H]2O)s1 | -5.21% (inactive)
60 | COc1cc(NC(=O)C2CCN(c3cnccn3)CC2)cc(OC)c1 | -4.96% (inactive)
61 | CO/N=C/c1cn(-c2ccc(Cl)cc2)nn1 | -5.2% (inactive)
62 | CCCN(CCC)c1c([N+](=O)[O-])c(=O)oc2ccccc12 | -4.9% (inactive)
63 | CCCCC(=O)N(C)c1c(CC)nc2c(OCc3ccc(S(C)(=O)=O)cc3)cccn12 | -2.46% (inactive)
64 | O=C1c2ccccc2C(=O)N1CCC(O)C[N+](=O)[O-] (stereo not drawn) | -2.92% (inactive)
65 | CC(C)c1ccc(N(C(=O)c2ccco2)C(C(=O)NC2CCCC2)c2cccnc2)cc1 (stereo not drawn) | 1.27% (inactive)
66 | C/C=C/C(=O)Nc1nnc(C(C)C)s1 | -0.338% (inactive)

Row | SMILES | activation
67 | COc1ccc(N2C(=O)C3C(C2=O)C(C(=O)c2ccccc2)N2CCCC32)cc1 (stereo not drawn) | -3.43% (inactive)
68 | CCOC(=O)C(C)Sc1nnc(CSc2nc3nc(C)cc(C)n3n2)o1 (stereo not drawn) | -4.24% (inactive)
69 | COc1ccc(-c2ccc3nnc(SCC(=O)Nc4ccc(NC(C)=O)cc4)n3n2)cc1 | 0.231% (inactive)
70 | COP1(=O)C[C@@H](O)[C@@H](O)[C@@H](COCc2ccccc2)O1 (stereo partly drawn) | 0.955% (inactive)
71 | COc1ccc([N+](=O)[O-])cc1NC(=O)c1ccc(N(Cc2ccccc2C)S(C)(=O)=O)cc1 | 1.42% (inactive)
72 | O=C1N(c2ccccc2)C(=Nc2ccccc2)SC12CC2 | -5.55% (inactive)
73 | CC1CCN(c2nc3c(c(=O)[nH]c(=O)n3C)n2CCCc2ccccc2)CC1 | 1.37% (inactive)
74 | Cc1cc2c(cc1C)NC1(C[C@H]3CCC(=O)N4CC[C@@H](C1)[C@@H]34)C(=NC(C)(C)CC(C)(C)C)N2 (stereo partly drawn) | 1.8% (inactive)
75 | CNC(=O)c1csc(Cc2c(Cl)sc3ccc(Cl)cc23)n1 | 4.37% (inactive)
76 | Cc1cc(C)nc(N2C(=O)CC(Cc3ccccc3)C2=O)n1 (stereo not drawn) | -1.43% (inactive)
77 | CCCOc1cc(C)c(S(=O)(=O)n2nnc3ccccc32)cc1C | 2.16% (inactive)
78 | COc1ccc(CCn2c(NN=C3CCCC3)nc3c2c(=O)[nH]c(=O)n3C)cc1 | 46% (active)
79 | CCOc1ccc(C(=O)NCC(=O)N2CCN(c3ccc(C(F)(F)F)cn3)CC2)cc1 | 9.96% (inactive)
80 | COCCNc1nc(NCc2ccc(NC(C)=O)cc2)c2sccc2n1 | 67.7% (active)
81 | CCOc1ccc(Nc2nc(Cc3nnc(SCC(=O)c4ccc(C)cc4)o3)cs2)cc1 | 0.605% (inactive)
82 | CC(=O)Nc1cccc(/C(C)=N/NC(=O)c2c(-c3ccccc3Cl)noc2C)c1 | -0.376% (inactive)
83 | COc1cccc(OC)c1OCCN1CCN(C(=O)c2ccco2)CC1 | 44.2% (active)
84 | CCOc1ccc(NC(=O)CN(C)CC(=O)NC(C)c2ccccc2)cc1OCC (stereo not drawn) | -5.49% (inactive)
85 | C[C@H](CO)N1C[C@H](C)[C@@H](CN(C)S(=O)(=O)c2ccc(F)cc2)OCc2cnnn2CCCC1=O | -9.17% (inactive)
86 | O=[N+]([O-])c1ccc(CN2CC(N3CC=CC3)CS2(=O)=O)cc1 (stereo not drawn) | -1.85% (inactive)
87 | CCOc1ccc(CC(=O)NCCS(=O)(=O)N2CCN(c3ccccc3)CC2)cc1 | 0.195% (inactive)
88 | COc1cc(C(=O)Nc2cc(C(F)(F)F)ccc2N2CCOCC2)ccc1O | -0.449% (inactive)
